Assay outcomes: PubChem BioAssay, National Center for Advancing Translational Sciences (NCATS)
AmpC detergent: AmpC beta-lactamase inhibition with detergent present | AID 485294 | actives 0.041% (n = 370,000) | AmpC hydrolysis of nitrocefin, absorbance 480 nm, 0.01% Triton | Potency, µM (top dose mostly 114 µM), inactives show top-dose activity change, negative = inhibition, actives largely listed as inhibitors;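 note: 0% = no-compound wells and -100% = no-enzyme wells; nearly all actives have a fitted effect of over 25% in size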
Target sequence (P00811 whole entry, looked up): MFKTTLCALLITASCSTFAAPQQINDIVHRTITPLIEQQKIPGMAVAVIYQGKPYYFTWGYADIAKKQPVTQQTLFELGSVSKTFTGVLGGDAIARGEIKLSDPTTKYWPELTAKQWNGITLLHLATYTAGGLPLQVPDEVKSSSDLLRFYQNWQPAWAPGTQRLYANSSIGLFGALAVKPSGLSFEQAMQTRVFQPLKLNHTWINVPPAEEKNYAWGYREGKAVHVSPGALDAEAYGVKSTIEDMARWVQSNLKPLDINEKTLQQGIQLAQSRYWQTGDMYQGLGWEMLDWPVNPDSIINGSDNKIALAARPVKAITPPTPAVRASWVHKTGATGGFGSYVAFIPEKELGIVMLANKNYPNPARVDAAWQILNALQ
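20 mM phosphate pH 7.0 + 0.01% (detergent screen) or 0.0001% Triton X-100; 5.3 nM AmpC reagent; cpd preinc 15 min RT; nitrocefin (800 uM stock) to start; A480 q20 s × 4 min; Activity was normalised to no-enzyme and no-compound control wells.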
SARS PLP yeast: blocks SARS-CoV papain-like protease in a yeast assay. AID 485353. S. cerevisiae expressing SARS-CoV PLpro, growth rescue. actives 0.19% (n = 330,000). Potency, µM (top dose mostly 32.9 µM), for the others: at the top dose activity, positive = growth rescue, most hits filed as activators; calls by dose curve; note: 0% is about no effect; nearly all actives have a fitted effect of over 55% in size
Tb PYK inh: inhibitors of Trypanosoma brucei pyruvate kinase; actives 0.12% (n = 410,000); TbPYK enzyme, Kinase-Glo Plus ATP luminescence, 45 min; Potency, µM (doses to about 76.8 µM), without a hit: at the top dose activity, negative = inhibition, actives largely listed as inhibitors; AID 624173; Q57TT1; note: % is set by controls: 0 for no effect and ±100 for the full control effect; nearly all actives have a fitted effect of over 50% in size
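Luminescence from Kinase-Glo Plus, added after a 45-minute room-temperature reaction, served as the end-point read-out. The enzyme and substrate were preincubated with compound before ADP (130 uM final) initiated turnover. Concentration-effect curves came from normalized qHTS data.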
RE007 growth inh: less growth of the S. pombe RE007 Vpr strain; S. pombe RE007 Vpr strain, BacTiter-Glo ATP luminescence, 24 h; Potency, µM (doses to about 92.2 µM), for the others: at the top dose activity change, negative = less growth, hits mostly inhibitors; actives 0.21% (n = 360,000); active = well fitted falling curve with a large enough effect; inconclusive = small, poorly fitted or top-dose-only effect; inactive = no such curve, though single readings can be large or run the other way; note: % is set by controls: 0 for no effect and ±100 for the full control effect; nearly all actives have a fitted effect of over 50% in size
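Fission yeast strain RE007, carrying one chromosomally integrated HIV-1 vpr copy, was seeded at OD 0.01 in PMG+AL medium with 23 nL pinned compound. After 24 h at 30 °C and 99% humidity, viability was read by BacTiter-Glo luminescence.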
Sm TGR inh: inhibitors of Schistosoma mansoni thioredoxin glutathione reductase; Q962Y6; purified TGR, DTNB reduction, TNB absorbance 405 nm; Potency, µM (top dose mostly 114 µM), inactives show at the highest dose activity change, negative = inhibition, most hits filed as inhibitors; actives 3% (n = 360,000); AID 485364; note: % is set by controls: 0 for no effect and ±100 for the full control effect; nearly all actives have a fitted effect of over 60% in size
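TGR 20 nM + NADPH 100 uM (dispensed conc.), cpd preinc 15 min RT; start with NADPH (500 uM addition) then DTNB (15 mM addition). Kinetic TNB absorbance, 405 nm filter. Four-parameter Hill fit across titration.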
AmpC inh no detg: AmpC beta-lactamase inhibition without detergent; P00811; AmpC nitrocefin hydrolysis, absorbance 480 nm, 0.0001% Triton; Potency, µM (doses to about 57.1 µM), for inactives: at the top dose activity change, negative = inhibition, most hits filed as inhibitors; actives 0.52% (n = 330,000); AID 485341;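 note: plate controls were no compound for no effect and no enzyme for full effect; nearly all actives have a fitted effect of over 20% in size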
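AmpC (5.3 nM in the dispensed reagent) in 20 mM phosphate pH 7.0 with 0.01% (detergent screen) or 0.0001% Triton X-100 was preincubated with compounds for 15 min at room temperature. Nitrocefin was then added from an 800 uM solution, and hydrolysis was followed at 480 nm.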
Active calls of the source: *; ? = inconclusive; / = no result shown; ! = not confirmed by another sample; [ ] = remark or other dose. Compounds with a hit are over-represented: about 3.3% of the library has one in this group of screens. Unless noted, calls come from the whole dose curve; as a rule, active = well fitted curve in the direction sought with a large enough effect; inconclusive = small, poorly fitted or top-dose-only effect, or another doubt; inactive = no such curve, though single readings can be large; an effect the other way counts as inactive or inconclusive. Potency is the fitted concentration of half-maximal effect.

SMILES	AmpC detergent	SARS PLP yeast	Tb PYK inh	RE007 growth inh	Sm TGR inh	AmpC inh no detg
Cc1ccccc1-c1nc(CN2CCC(C(=O)NCc3ccc(F)cc3)CC2)c(C)o1	-3.5%	/	-9.2%	/	-3.5%	/
COc1ccc(-c2nnc(SCC(=O)NCc3ccccc3)nc2-c2ccc(OC)c(OC)c2)cc1OC	4.1%	/	2.4%	/	-8.9%	/
COc1ccccc1N1CCN(C(=O)c2nn(C)c3c2CS(=O)(=O)c2ccccc2-3)CC1	7.0%	-4.2%	-1.4%	-12.7%	8.91µM*!	88.0%
COC(=O)C1=C(C)NC(=O)NC1c1ccc(-c2ccc(F)cc2)o1 (stereo not given)	0.2%	-0.4%	-2.9%	7.0%	14.1µM*	-19.4%
NNC(=O)CNC(c1ccccc1)c1cc(Br)ccc1NC(=O)CCN1CCOCC1 (stereo not given)	7.0%	1.7%	-7.3%	12.5%	17.8µM*	122.9%
O=C(NN1C(=O)/C(=C/C=C/c2ccco2)SC1=S)c1ccncc1	?	0.7%	-23.5%	7.2%	3.16µM*	-33.0%
CCC(=O)N/N=C(\C)CC(=O)Nc1ccc(F)cc1	2.4%	-1.0%	7.0%	-8.0%	-14.0%	-13.9%
O=C(O)c1ccccc1C(=O)N1CCN(C(=O)c2ccccc2Cl)CC1	0.7%	2.0%	1.3%	0.9%	89.1µM*	-18.5%
C=CCNC(=S)Nc1cccc2ccccc12	6.7%	4.5%	0.0%	-2.6%	-5.9%	-13.7%
CCOc1ccc(C(=O)CN2CCN(S(=O)(=O)c3ccc(Cl)cc3)CC2)cc1	-4.5%	-12.5%	-10.5%	-2.3%	31.6µM*	5.4%
CC1=C(C(=O)Nc2ccccc2)C(c2ccccn2)n2ncnc2N1 (stereo not given)	-2.5%	/	2.9%	-12.2%	-6.0%	/
Cc1ccc(CNC(=S)Nc2cc(C(=O)O)ccc2C)cc1	-0.6%	-2.5%	-4.4%	-8.6%	-13.7%	86.2%
COCCCN1C(=O)C2C(C(=O)Nc3cc(C)cc(C)c3)C3C=CC2(O3)C1C(=O)NC1CCCCC1 (stereo not given)	-9.6%	-4.8%	-7.3%	-5.8%	39.8µM*	11.1%
CCn1cnc2cc(NCc3ccc(OC)cc3)ccc21	-8.2%	-6.0%	-10.2%	-22.0%	7.0%	-18.2%
Cc1csc(N/N=C\c2cccnc2)n1	0.2%	-2.4%	-2.3%	-4.7%	22.4µM*	-31.9%
CN1C(=O)C2CCCCN2c2ccc(C(=O)NCc3ccccc3Br)cc21 (stereo not given)	-1.7%	/	-4.7%	/	1.1%	/
COc1cc(NC(=O)CN(C)S(=O)(=O)c2ccc(-c3ccc(=O)[nH]n3)s2)cc(OC)c1	-0.9%	-0.5%	-1.5%	-5.8%	31.6µM*	-1.4%
COc1cc(NC(=S)Nc2cccnc2)cc(OC)c1	4.7%	16.2%	-19.5%	-7.0%	44.7µM*	-27.2%
CNC(=S)N(Cc1ccco1)Cc1cc2cc3c(cc2[nH]c1=O)OCCO3	-7.8%	25.2%	-16.0%	-9.9%	14.1µM*	-29.8%
CCOc1ccc(NC(=S)Nc2cccc3cnccc23)cc1	?	-25.3%	1.7%	-8.7%	-24.4%	-15.9%
CCOc1ccccc1NC(=O)Cn1c(=O)n(Cc2cccs2)c(=O)c2cccnc21	2.9%	/	0.1%	/	0.9%	/
CCc1ccccc1OCC(=O)Nc1ccc(N2CCCC2)cc1C	-1.5%	0.4%	-8.6%	-28.4%	15.8µM*	39.4%
CCC(C(=O)n1cccc1C#N)c1ccccc1C (stereo not given)	5.7%	3.1%	3.7%	0.1%	50.1µM*	-10.8%
CCOC(=O)C1CCCN(C(=O)c2ccc(-c3ccc([N+](=O)[O-])cc3)o2)C1 (stereo not given)	-19.7%	-44.3%	?	?	6.31µM*	-1.0%
COC(=O)c1ccccc1NC(=O)Cn1c(CCC(=O)O)ccc1-c1ccc(C)cc1	-6.5%	/	-1.3%	/	-5.8%	/
